HPGD block = blocks human HPGD enzyme activity; Potency, µM, for the others: top-dose activity change, negative = inhibition, most hits filed as inhibitors; AID 894; purified HPGD, NADH fluorescence kinetic, PGE2 substrate; 4.3% of 150,000 active; active means well fitted inhibition curve with a large enough effect, not every such curve was filed as active; inconclusive means small, poorly fitted or top-dose-only effect, or another doubt; inactive means no such curve, though single readings can be large or run the other way; further: potency means the concentration at half of the fitted maximal effect
Target sequence (P15428 whole entry, looked up): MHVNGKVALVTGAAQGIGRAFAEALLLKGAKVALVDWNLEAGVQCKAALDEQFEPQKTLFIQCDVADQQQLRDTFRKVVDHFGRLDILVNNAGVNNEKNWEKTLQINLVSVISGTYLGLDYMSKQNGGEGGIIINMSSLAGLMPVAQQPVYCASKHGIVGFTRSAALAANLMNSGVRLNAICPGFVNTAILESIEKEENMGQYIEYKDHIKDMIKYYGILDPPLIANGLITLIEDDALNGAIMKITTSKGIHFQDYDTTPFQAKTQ
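20 nM HPGD preincubated 15 min at room temperature with compound in 50 mM Tris-HCl pH 8, 0.01% Tween 20. Started with 1 mM NAD+ and 30 uM prostaglandin E2; NADH fluorescence (360/450 nm) read 5 times over 30-s intervals, last minus first.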
ALDH1A1 inh = inhibitors of human aldehyde dehydrogenase 1A1; P00352; Purified ALDH1A1, NADH fluorescence, propionaldehyde substrate; Potency, µM (doses to about 75.3 µM), for inactives: top-dose activity, negative = inhibition, most hits filed as inhibitors; 7.3% of 220,000 active; active means well fitted inhibition curve with a large enough effect, not every such curve was filed as active; inconclusive means small, poorly fitted or top-dose-only effect, or another doubt; inactive means no such curve, though single readings can be large or run the other way;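 further: potency means the concentration at half of the fitted maximal effect; plate controls were no enzyme wells and a reference inhibitor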
PNC assembly inh = perinucleolar compartment assembly inhibition; 3.1% of 140,000 active; activity change (PNC), negative = inhibition, % at 10 µM; PC3M PTB-GFP, PNC prevalence imaging, 16 h; stronger effect = lower value;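 active means readout at or below -70, meaning at least 70% loss of cells showing the perinucleolar compartment, a nuclear body marking cancer cells; inconclusive means readout between -30 and a set limit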;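 further: plate controls were DMSO wells for no effect and camptothecin positive control wells for full effect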
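Read-out is percentage of cells bearing a perinucleolar compartment, from automated 20x imaging of fixed, Hoechst-stained PC3M PTB-GFP cells. Cells were seeded 4 h, then exposed 16 h to compound (23 nl of library stock) in duplicate plates.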
IMPase Li cell = membrane-permeable IMPase blocker, potentiated with lithium; AID 1457; 0.35% of 210,000 active; CHO-M1 cells, IP1 TR-FRET (IP-One), carbachol + lithium; Potency, µM (top dose mostly 59.4 µM), for inactives: at the top dose activity, negative = IMPase inhibition, usual class: inhibitors;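 further: IP1 builds up when IMPase is blocked and the TR-FRET signal falls; potency means the concentration at half of the fitted maximal effect; plate controls were basal vehicle for no effect and high inhibitor control for full effect; nearly all actives have a fitted effect of over 50% in size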
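Lithium-sensitised IP1 accumulation assay; M1-expressing CHO cells treated 30 min at 37C with compound. Competitive antibody detection by time-resolved FRET followed a 10 min room-temperature lysis step.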
IMPase cell inh = membrane-permeable compound that blocks inositol monophosphatase | P97697 | CHO-M1 cells, IP1 accumulation, HTRF TR-FRET ratio | 120,000 tested, under 10 active | AID 901 | inhibition (IP1 accumulation), % at 46.1 µM; active means well fitted curve in the direction sought with a large enough effect in the signal ratio, not every such curve was filed as active; inconclusive means small, poorly fitted or top-dose-only effect, or a change in a side signal; inactive means no such curve, though single readings can be large or run the other way; the % refers to the signal ratio;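 further: cells stimulated with carbachol in lithium chloride buffer; plate controls were DMSO basal wells for no effect and reference inhibitor wells for full effect; higher means more IMPase inhibition seen as more IP1 and lower FRET ratio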
Target sequence (P97697 whole entry, looked up): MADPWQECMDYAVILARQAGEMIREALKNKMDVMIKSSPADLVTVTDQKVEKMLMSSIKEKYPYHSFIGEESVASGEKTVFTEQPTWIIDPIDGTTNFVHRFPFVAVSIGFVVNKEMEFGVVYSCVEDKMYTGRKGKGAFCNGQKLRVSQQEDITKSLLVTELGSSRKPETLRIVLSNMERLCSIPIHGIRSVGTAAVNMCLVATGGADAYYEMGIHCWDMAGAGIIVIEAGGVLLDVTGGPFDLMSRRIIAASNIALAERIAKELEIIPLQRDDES
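In this qHTS, compounds (final up to 46 uM) act on CHO-M1 cells that are then activated through the M1 receptor with carbachol, in pH 7.4 buffer containing 50 mM LiCl, for 30 min. IP1 accumulation is quantified by the IP-One immunoassay.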
12-hLO inh = 12-hLO (ALOX12) enzyme inhibition. 0.12% of 150,000 active. AID 1452. Potency, µM (top dose mostly 57.1 µM), inactives show at the highest dose activity change, negative = inhibition, actives largely listed as inhibitors. P18054. purified 12-hLO, xylenol orange hydroperoxide absorbance; further: potency means the concentration at half of the fitted maximal effect; nearly all actives have a fitted effect of over 55% in size
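Hydroperoxide formation by human 12-lipoxygenase from 40 uM arachidonic acid was followed colorimetrically via ferric-xylenol orange complex, using the 573/405 nm absorbance ratio. Enzyme concentration was 150 nM, with 30 min reaction at room temperature.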
* marks the source's active call; other numbers are inactive results; ? = inconclusive; nt = no result shown; ! = not confirmed by another sample; [ ] = another dose, or the depositor's remark. Most compounds without a hit are left out; they make up all but 11% or so of the library. Unless noted, the call rests on the fitted dose curve; in most records, active means well fitted curve in the direction sought with a large enough effect; inconclusive means small, poorly fitted or top-dose-only effect, or another doubt; inactive means no such curve, though single readings can be large; an effect the other way counts as inactive or inconclusive. Unless noted, on the % scale 0 is the no-effect control and ±100 the full control effect.

SMILES	HPGD block	ALDH1A1 inh	PNC assembly inh	IMPase Li cell	IMPase cell inh	12-hLO inh
Cc1cc(OCC(=O)Nc2c(C)n(C)n(-c3ccccc3)c2=O)c2c3c(c(=O)oc2c1)CCC3	?	3.2µM*	20	1%[38.3 µM]	-5	0%
CCCCC[C@@H](/C=C/C=C\CCCCCCCCCC(=O)O)OO	-5%	0%	nt	12%	nt	-3%
COc1cc2cc(c1Cl)N(C)C(=O)C[C@H](OC(=O)C(C)C)[C@]1(C)O[C@@H]1[C@@H](C)[C@H]1C[C@](O)(NC(=O)O1)[C@@H](OC)/C=C\C=C(\C)C2	-4%	0%[13.5 µM]	nt	8%	nt	0%[11.4 µM]
C=C(C)C(=O)OCC1CO1 (centres undefined)	-9%	?	nt	6%	nt	3%
CC(=O)O[C@H]1CC[C@H]2[C@@H]3CCC4=C[C@@H](C5SCCS5)[C@H](OC(C)=O)C[C@]4(C)[C@H]3CC[C@@]12C	-17%	-15%[13.5 µM]	nt	7%	nt	-2%[11.4 µM]
FC(F)(F)c1ccc2c(c1)ncn2C1CCN(Cc2nnnn2C2CCCCC2)CC1	?	0.56µM*	-100*	15%[38.3 µM]	12	-21%
CN(C(=O)Cc1ccc(Cl)c(Cl)c1)[C@H](CN1CCCC1)c1cccc(N=C=S)c1	-9%	?	nt	25%	1	-15%
COc1ccc(Cc2nccc3cc(OC)c(OC)cc23)cc1OC	14µM*!	-2%	16	23%	9	?
Cc1nonc1-c1nc(-c2nonc2N)n[nH]1	14µM*	-1%	-26	-18%[38.3 µM]	2	3%
Cc1ccc2c(c1)=C/C(=C\c1c(O)[nH]c(=S)[nH]c1=O)C(=O)N=2	-15%	3.5µM*	?	-5%	-4	-6%
CSc1ccc(CNC2CN3CCC2CC3)cc1 (centres undefined)	-2%	0%	-106*	31%[38.3 µM]	-2	9%
CC(=O)OCC(N)C(=O)c1ccccc1 (centres undefined)	-1%	-17%	nt	-6%	nt	1%[0.00818 µM]
CCOC(=O)c1ccc(N=Cc2c(O)n(-c3ccccc3F)c(=S)[nH]c2=O)cc1	-7%	-7%	3	1%	nt	-2%
CC(C)(Cl)Cl	0%	3%	nt	-12%	nt	-1%
O=C(O)[C@@H](O)[C@@H](O)C1[O][Sb][O][C@@H]1CO (some centres undefined)	-12%	-19%[13.5 µM]	nt	-3%	nt	nt
c1ccc(CCN2CCCCCC2)nc1	-14%	13%[13.5 µM]	nt	-1%	nt	-1%[11.4 µM]
CCCn1c(=O)c2[nH]c(C3CCCC3)nc2n(CCCOC(=O)c2ccc(S(=O)(=O)F)cc2)c1=O	-10%	11µM*	nt	9%	-4	-3%
O=C(c1cc(-c2cccnc2)nc2ccccc12)N1CCC2(CC1)OCCO2	-8%	?	21	0%[38.3 µM]	4	-1%
CCCCCCn1c(O)c(C=NCCN2CCOCC2)c(=O)[nH]c1=O	-6%	3%	-114*	-1%	nt	1%
O=C(O)[C@H]1[O][Sb][O][C@@H](C(=O)O)C1O (some centres undefined)	-3%	9%[13.5 µM]	nt	-14%	nt	2%[11.4 µM]
COc1ccc(CC(=O)Nc2ccc3c(C(F)(F)F)cc(=O)oc3c2)cc1OC	-15%	7.9µM*	7	0%	-5	-2%
Nc1ccc([N+](=O)[O-])cc1N	-3%	-1%	nt	-3%	nt	-9%
CSc1ncc(/C=C2/C(=O)NC(=O)N(c3ccc(C(C)C)cc3)C2=O)cn1	?	14µM*	54	3%	nt	-12%
CC1(C)CC(=O)C(C=NCCN2CCN(C(=O)Cc3ccc(F)cc3)CC2)=C(O)C1	-15%	18µM*	23	1%[38.3 µM]	-9	-11%
N#Cc1c(/N=C/c2c(O)n(Cc3ccco3)c(=O)[nH]c2=O)sc2c1CCCC2	-23%	28µM*	54	-5%[38.3 µM]	-6	-18%

Source: PubChem (National Center for Advancing Translational Sciences (NCATS))
